Among the data in PubChem BioAssay (NCI) are growth values, retold here.

Among the test systems are NCI-H226 lung; NCI-H322M lung; HOP-62 NSCLC; NCI-H460 lung; HOP-92 NSCLC; NCI-H522 lung; A549/ATCC NSCLC; 786-0 renal; COLO 205 colon; DU-145 prostate.
Common to all, as to experiment: NCI-60 one-dose screen, 48 h (100 = growth as untreated, 0 = no growth, -100 = all killed)
Holding throughout (settings): 10 µM unless noted

This is part of a sample that, as a whole, favours compounds with a hit. Of some 83,000 tested, about 20% had one in any assay.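 The endpoint reported here, percent growth, reads 100 for growth as untreated, 0 for no net growth and -100 for all cells dead.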 Unmarked numbers belong to inactive results. Active and inactive are the calls of the source. How the source made its calls: active means growth percent below 10; inactive means the rest.

For the compound `COc1cc(/C=C/C(=O)c2ccc(C(F)(F)F)cc2)ccc1Oc1nc(NCCO)nc(N2CCOCC2)n1`, the growth in the experiment on NCI-H226 lung is 89.2%; in the experiment on NCI-H322M lung it was 101%; with HOP-62 NSCLC it was 90.2%; in the experiment with NCI-H460 lung it was 98.7%; in the experiment on HOP-92 NSCLC it was 95%; in the experiment with NCI-H522 lung, 86.8%. Moreover, the growth in the experiment on A549/ATCC NSCLC is 91.6%; in the experiment with 786-0 renal, 100%; in the experiment with COLO 205 colon, 108%; in the experiment on DU-145 prostate, 101%.

With `NS(=O)(=O)c1cccc(Nc2nc(SCC(=O)c3ccc(Br)cc3)nc3ccccc23)c1`, the growth was 4.97% (active) in the experiment with NCI-H226 lung; 97.6% with NCI-H322M lung; 59.5% in the experiment on HOP-62 NSCLC; 38.5% in the experiment on NCI-H460 lung; 38.2% in the experiment on HOP-92 NSCLC; 40.8% in the experiment with NCI-H522 lung. For the same compound, the growth with A549/ATCC NSCLC is 60.3%; with 786-0 renal, 14.2%; in the experiment with COLO 205 colon, 75.8%; in the experiment with DU-145 prostate, 69.4%.

`COc1cc(OC)c(C2C(Cl)C(=O)N2Nc2ncnc3ccccc23)cc1OC` (stereo not given): the growth in the experiment with NCI-H226 lung was 90.3%; in the experiment with NCI-H322M lung, 92.3%; in the experiment with HOP-62 NSCLC, 100%; in the experiment on NCI-H460 lung, 107%; in the experiment with HOP-92 NSCLC it was 102%; with NCI-H522 lung, 94.2%. Besides, the growth in the experiment on A549/ATCC NSCLC was 105%; in the experiment with 786-0 renal it was 98.6%; with COLO 205 colon, 125%; in the experiment with DU-145 prostate, 109%.

Regarding `CCN1C(=S)N(CC)C2C1N=C(SC)N2/N=C/C=C/c1ccccc1[N+](=O)[O-]` (stereo not given), the growth in the experiment on NCI-H226 lung was 92.9%; in the experiment on NCI-H322M lung, 92.3%; in the experiment on HOP-62 NSCLC, 99.7%; with NCI-H460 lung, 93.5%; with HOP-92 NSCLC, 79.7%; with NCI-H522 lung, 93.6%. Besides, the growth in the experiment with A549/ATCC NSCLC is 92.8%; in the experiment on 786-0 renal, 101%; in the experiment with COLO 205 colon it was 120%; with DU-145 prostate, 101%.

As to `C#Cc1nc(C2=C(C)C(=N\O)/C(=N/O)C2)cs1`, the growth with NCI-H226 lung is 101%; in the experiment on NCI-H322M lung, 99.2%; with HOP-62 NSCLC, 101%; in the experiment on NCI-H460 lung, 97%; in the experiment on HOP-92 NSCLC, 88.5%; in the experiment on NCI-H522 lung, 91.8%. Also, the growth in the experiment with A549/ATCC NSCLC was 95.3%; with 786-0 renal, -90.9% (active); in the experiment on COLO 205 colon, 118%; in the experiment with DU-145 prostate, 92.2%.

Consider `Cc1cccc2sc(/N=C(\N)C(Cl)(Cl)Cl)nc12`, for which the growth with NCI-H226 lung was 100%; in the experiment on NCI-H322M lung, 103%; in the experiment on HOP-62 NSCLC, 81.5%; in the experiment with NCI-H460 lung, 100%; with HOP-92 NSCLC, 101%; in the experiment with NCI-H522 lung, 95.7%. The growth in the experiment with A549/ATCC NSCLC is 92.2%; in the experiment on 786-0 renal, 93.9%; in the experiment on COLO 205 colon it was 110%; in the experiment with DU-145 prostate it was 92.2%.

Take `CNC(=O)c1cc(-c2ccc(NC(=O)Nc3ccc(N4CCOCC4)c(C(F)(F)F)c3)cc2)nc2cccnc12`: the growth in the experiment on NCI-H226 lung is 54.8%; with NCI-H322M lung, 71.7%; in the experiment with HOP-62 NSCLC it was 80.6%; in the experiment on NCI-H460 lung, 23.9%; with HOP-92 NSCLC, 57.2%; in the experiment on NCI-H522 lung it was 65.5%. For the same compound, the growth in the experiment on A549/ATCC NSCLC is 51.6%; in the experiment on 786-0 renal, 25.9%; in the experiment on COLO 205 colon it was 84.7%; in the experiment on DU-145 prostate, 69.6%.

For the compound `O=C(Nc1nc2ccc(O)cc2s1)c1cccc(C(F)(F)F)c1`, the growth is 84.2% in the experiment with NCI-H226 lung; 84.3% in the experiment on NCI-H322M lung; 88.6% in the experiment on HOP-62 NSCLC; 56.7% with NCI-H460 lung; 69% with HOP-92 NSCLC; 35.6% in the experiment with NCI-H522 lung. The growth is 57% with A549/ATCC NSCLC, 77.1% with 786-0 renal, 107% with COLO 205 colon and 65.9% in the experiment with DU-145 prostate.

As for `CCOC(=O)c1c(Nc2ccccc2)nn2c(N)c(C#N)c(-c3ccc(F)cc3)nc12`, the growth in the experiment with NCI-H226 lung was 90.6%; in the experiment on NCI-H322M lung, 101%; in the experiment on HOP-62 NSCLC, 91.7%; with NCI-H460 lung, 86.8%; in the experiment on HOP-92 NSCLC, 99.5%; with NCI-H522 lung, 90.5%. Also, the growth with A549/ATCC NSCLC was 96.1%; in the experiment with 786-0 renal, 80.8%; with COLO 205 colon, 93.4%; in the experiment with DU-145 prostate it was 83.2%.

Regarding `O=C1Nc2ccc(Cl)cc2/C1=C/c1ccc(OCC(=O)c2ccc(Br)cc2)cc1`, the growth in the experiment with NCI-H226 lung is 78.7%; with NCI-H322M lung it was 84.7%; in the experiment on HOP-62 NSCLC it was 68.4%; with NCI-H460 lung, 94.7%; in the experiment on HOP-92 NSCLC, 72%; with NCI-H522 lung, 95.9%. In addition, the growth with A549/ATCC NSCLC was 102%; in the experiment on 786-0 renal it was 103%; in the experiment on COLO 205 colon, 98.5%; in the experiment on DU-145 prostate, 103%.

For `Clc1ccc(Cc2nnc3sc(-c4cccnc4)nn23)cc1`, the growth in the experiment on NCI-H226 lung is 93%; in the experiment on NCI-H322M lung, 87.8%; with HOP-62 NSCLC, 107%; in the experiment with NCI-H460 lung, 103%; with HOP-92 NSCLC, 91.9%; with NCI-H522 lung, 89.5%. Besides, the growth with A549/ATCC NSCLC was 98.2%; with 786-0 renal, 92.6%; with COLO 205 colon, 115%; with DU-145 prostate, 101%.

As for `Clc1ccc2c(NCCCN3CCOCC3)c3oc4ccc(Cl)cc4c3nc2c1`, the growth in the experiment with NCI-H226 lung was 38.4%; in the experiment on NCI-H322M lung, 48.5%; in the experiment with HOP-62 NSCLC, 67.2%; with NCI-H460 lung, 13%; in the experiment on HOP-92 NSCLC, 43.6%; in the experiment with NCI-H522 lung, 44.9%. The growth in the experiment on A549/ATCC NSCLC was 53.9%; with 786-0 renal it was -22.4% (active); in the experiment on COLO 205 colon it was 44.5%; in the experiment on DU-145 prostate, 57.2%.

As for `C=CCSc1ccc2c(c1)C(N1CCNCC1)=Nc1ccccc1O2`, the growth in the experiment with NCI-H226 lung was 87.4% [8.25 µM]; in the experiment with NCI-H322M lung, 85.6% [8.25 µM]; in the experiment on HOP-62 NSCLC, 84.7% [8.25 µM]; in the experiment on NCI-H460 lung, 85.7% [8.25 µM]; with HOP-92 NSCLC, 34.2% [8.25 µM]; in the experiment with NCI-H522 lung, 74% [8.25 µM]. Besides, the growth in the experiment on A549/ATCC NSCLC was 71.7% [8.25 µM]; in the experiment with 786-0 renal, 60.4% [8.25 µM]; with COLO 205 colon it was 7.69% [8.25 µM] (active); with DU-145 prostate, 90.8% [8.25 µM].

In the case of `CCCCCCNC(=O)Oc1ccc(/C(=C(/C)c2ccccc2)c2ccc(OCCN3CCCCCC3)cc2)cc1`, the growth is 76.7% in the experiment on NCI-H226 lung; 87.5% with NCI-H322M lung; 78.6% in the experiment on HOP-62 NSCLC; 6.58% (active) with NCI-H460 lung; 12.5% in the experiment on HOP-92 NSCLC; 85% in the experiment on NCI-H522 lung. Also, the growth in the experiment on A549/ATCC NSCLC is 63.1%; in the experiment with 786-0 renal, -0.48% (active); with COLO 205 colon, 21.7%; in the experiment on DU-145 prostate, 68.2%.
